Read-out in experiment [1]: Interleukin-8 (IL8), CXCL8 (gene 3576)
The experiment is described as follows: BSK_CASM3C_IL8: BioMAP Diversity Plus: CASM3C Assay for Interleukin-8 (IL8) Biomarker Activity (AID 2283042).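 Also: IL-8 protein level quantified by ELISA.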 As to conditions: primary human coronary artery smooth muscle cells; actives raise or lower the signal.

Read-out in experiment [2]: Human Leukocyte Antigen - DR isotype (HLADR), HLA-DRA (gene 3122)
The experiment is described as follows: BSK_CASM3C_HLADR: BioMAP Diversity Plus: CASM3C Assay for Human Leukocyte Antigen - DR isotype (HLADR) Biomarker Activity (AID 2283043).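 Also: cell-surface HLA-DR protein level quantified by ELISA.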 As to conditions: primary human coronary artery smooth muscle cells; actives raise or lower the signal.

Read-out in experiment [3]: Macrophage colony-stimulating factor (MCSF), CSF1 (gene 1435)
The experiment is described as follows: BSK_CASM3C_MCSF: BioMAP Diversity Plus: CASM3C Assay for Macrophage colony-stimulating factor (MCSF) Biomarker Activity (AID 2283044).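 Also: M-CSF protein amount quantified by ELISA after 24 h exposure.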 As to conditions: primary human coronary artery smooth muscle cells; actives raise or lower the signal.

Read-out in experiment [4]: Low-density lipoprotein receptor (LDLR), LDLR (gene 3949)
Description: BSK_CASM3C_LDLR: BioMAP Diversity Plus: CASM3C Assay for Low-density lipoprotein receptor (LDLR) Biomarker Activity (AID 2283045).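 Also: LDLR protein level on the cell surface quantified by ELISA.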 As to conditions: primary human coronary artery smooth muscle cells; actives raise or lower the signal.

Read-out in experiment [5]: Monocyte Chemoattractant Protein-1 (MCP1), CCL2 (gene 6347)
The experiment is described as follows: BSK_CASM3C_MCP1: BioMAP Diversity Plus: CASM3C Assay for Monocyte Chemoattractant Protein-1 (MCP1) Biomarker Activity (AID 2283046).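 Also: MCP-1 level quantified by ELISA 24 h after dosing.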 As to conditions: primary human coronary artery smooth muscle cells; actives raise or lower the signal.

Experiment [6] in a line: BSK_CASM3C_Proliferation: Cell Proliferation Assessment in the BioMAP Diversity Plus: CASM3C Assay (AID 2283047).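 Also: sulforhodamine B total protein stain as relative cell number at 560 nm; sub-confluent cells exposed 48 h before staining; fitted both ways against DMSO so gain or loss of cell number.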 As to conditions: primary human coronary artery smooth muscle cells.
Read-out in experiment [7]: Monokine induced gamma interferon (MIG), CXCL9 (gene 4283)
The experiment is described as follows: BSK_CASM3C_MIG: BioMAP Diversity Plus: CASM3C Assay for Monokine induced gamma interferon (MIG) Biomarker Activity (AID 2283048).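 Also: MIG protein level measured by ELISA.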 As to conditions: primary human coronary artery smooth muscle cells; actives raise or lower the signal.

Read-out in experiment [8]: serum amyloid A (SAA), SAA1 (gene 6288)
Description: BSK_CASM3C_SAA: BioMAP Diversity Plus: CASM3C Assay for serum amyloid A (SAA) Biomarker Activity (AID 2283049).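 Also: SAA protein level quantified by ELISA.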 As to conditions: primary human coronary artery smooth muscle cells; actives raise or lower the signal.

The nature of experiment [9]: BSK_CASM3C_SRB: Viability Assessment in the BioMAP Diversity Plus: CASM3C Assay (AID 2283050).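 Also: total protein by SRB staining as cytotoxicity measure in parallel cultures; cells exposed to compound for 24 h.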 Particulars: primary human coronary artery smooth muscle cells.
Read-out in experiment [10]: Thrombomodulin, THBD (gene 7056)
Description: BSK_CASM3C_Thrombomodulin: BioMAP Diversity Plus: CASM3C Assay for Thrombomodulin Biomarker Activity (AID 2283051).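 Also: thrombomodulin protein level measured by ELISA 24 h after dosing.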 As to conditions: primary human coronary artery smooth muscle cells; actives raise or lower the signal.

A word on the AC50: it is the concentration giving half of the maximal activity seen.

“And” between values parts separate entries of the source, which are not always exact repeats. Equal entries are not always repeated. Where a structure was tested more than once in an assay, its records may differ in their call. The source made the active and inactive calls. The calls were made as follows: active = hit-call score of the fitted dose curve at least 0.9, where 1 is the maximum; inactive = score below 0.9.

In the case of `CCOC(=O)NCCOc1ccc(Oc2ccccc2)cc1`, the result in experiment [1], in [2], in [3], in experiment [4], in experiment [5] and in experiment [7] was inactive. The outcome in experiment [8], in [9] and in [10] was inactive. For the same compound, the half-maximal activity concentration (AC50) in experiment [6] is 7.68 µM (active).
Regarding `S=C(S)NCCNC(=S)S.[Mn+2].[S-]C([S-])=NCCN=C([S-])[S-].[Zn+2]`, the result in experiment [1], in experiment [2], in experiment [3], in [4], in [5] and in experiment [6] was inactive. Besides, the outcome in experiment [7], in experiment [8], in [9] and in experiment [10] was inactive. For the same compound, the AC50 in experiment [2] is 10 µM (active); in [3], 5.89 µM (active); in experiment [4], 10 µM (active) and 5.32 µM (active); in [6], 14.2 µM (active) [middle of 4 runs].
Regarding `CC(=O)[C@H]1CC[C@H]2[C@@H]3CCC4=CC(=O)CC[C@]4(C)[C@H]3CC[C@]12C`, the outcome in experiment [1], in experiment [3], in experiment [4], in experiment [7], in experiment [8] and in experiment [9] was inactive. Besides, the outcome in experiment [10] was inactive. Moreover, the AC50 was 8.61 µM (active) in experiment [2], 3.95 µM (active) in [5] and 12.7 µM (active) in experiment [6].
As to `c1ccc2[nH]c(-c3cscn3)nc2c1`, the result in experiment [1], in experiment [2], in experiment [3], in experiment [4], in experiment [5] and in experiment [6] was inactive. For the same compound, the outcome in [7], in [8], in experiment [9] and in [10] was inactive.
`CCOC(=O)C(C)Oc1ccc(Oc2cnc3cc(Cl)ccc3n2)cc1` (centres undefined): the outcome in [1], in [2], in experiment [3], in experiment [4], in [5] and in [6] was inactive. Moreover, the outcome in [7], in experiment [8], in experiment [9] and in experiment [10] was inactive.
For `COc1nc(C)nc(NC(=O)NS(=O)(=O)c2ccccc2OCCCl)n1`, the outcome in [1], in experiment [2], in experiment [3], in experiment [4], in experiment [6] and in experiment [7] was inactive. In addition, the result in experiment [8], in experiment [9] and in experiment [10] was inactive. Further, in experiment [5], the half-maximal activity concentration (AC50) is 0.441 µM (active).
As for `CCCCCOC(=O)COc1cc(N2C(=O)C3=C(CCCC3)C2=O)c(F)cc1Cl`, the result in experiment [1], in experiment [2], in [4], in experiment [5], in experiment [8] and in [9] was inactive. Also, in experiment [10], the result was inactive. Moreover, the results for the AC50 in [3], in experiment [6] and in experiment [7] were 14.4 µM (active), 12.6 µM (active) and 25.5 µM (active), respectively.
Regarding `O=C(c1ccccc1)C1CCCCC1`, the outcome in experiment [1], in [2], in experiment [3], in experiment [4], in [5] and in [6] was inactive. The outcome in experiment [7], in experiment [8], in experiment [9] and in experiment [10] was inactive.
Regarding `CCOC(=O)[C@H](C)Oc1ccc(Oc2nc3ccc(Cl)cc3o2)cc1`, the outcome in experiment [1], in experiment [2], in [3], in [4], in experiment [5] and in [6] was inactive. For the same compound, the outcome in [7], in [8], in experiment [9] and in experiment [10] was inactive.
Take `CCC(O)=C1C(=O)CC(C(=O)O)CC1=O` (centres undefined): the result in experiment [1], in experiment [2], in experiment [3], in [4], in experiment [5] and in experiment [6] was inactive. The outcome in [7], in experiment [8], in experiment [9] and in experiment [10] was inactive.
As for `COC(=O)CSc1cc(N=c2sc(=O)n3n2CCCC3)c(F)cc1Cl`, the outcome in experiment [1], in experiment [2], in experiment [4], in experiment [5], in [7] and in experiment [8] was inactive. The result in experiment [9] and in experiment [10] was inactive. The AC50 was 3.97 µM (active) in [3] and 29.6 µM (active) in experiment [6].
As to `S=C([S-])NCCNC(=S)[S-].[Mn+2]`, the result in [1], in [2], in experiment [3], in experiment [4], in experiment [5] and in [7] was inactive. For the same compound, the outcome in experiment [8] and in experiment [9] was inactive. For the same compound, the figures for the concentration at half-maximal activity (AC50) in experiment [6] and in experiment [10] were 29.9 µM (active) and 27.1 µM (active), respectively.
On to `CCCCOCCOCCOCc1cc2c(cc1CCC)OCO2`, for which the result in [1], in experiment [2], in experiment [3], in [4], in experiment [5] and in [6] was inactive. The result in experiment [7], in [8], in experiment [9] and in experiment [10] was inactive.
Regarding `C#C[C@]1(O)CC[C@H]2[C@@H]3CCC4=CC(=O)CC[C@@H]4[C@H]3CC[C@@]21CC`, the outcome in experiment [1], in experiment [2], in experiment [3], in experiment [4], in [5] and in experiment [6] was inactive. For the same compound, the outcome in experiment [7], in [9] and in experiment [10] was inactive. Besides, the half-maximal activity concentration (AC50) in experiment [8] was 6.06 µM (active).
Take `COC(=O)c1c(Cl)nn(C)c1S(=O)(=O)NC(=O)Nc1nc(OC)cc(OC)n1`: the outcome in [1], in experiment [2], in experiment [3], in [4], in experiment [5] and in experiment [6] was inactive. Also, the result in experiment [7], in [8], in [9] and in experiment [10] was inactive.

Values taken from PubChem BioAssay (EPA / NIEHS).
